GAA850 FXN act: increases GAA850 frataxin promoter reporter activity; AID 540364; activation, % at 6 µM; HEK293 lucGAA850 FXN promoter luciferase reporter, 24 h; percent of 10 µM SAHA response; 360,000 compounds, 0.56% hits;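 active = activation above the average of all compounds screened plus 3 SD, cutoff fixed separately per campaign, cut at about 7.5% in these data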;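 also: 0% = DMSO wells and 100% = 10 µM SAHA wells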
MITF TRPM1 HTS: increases MITF-driven TRPM1 promoter luciferase signal | SK-MEL-5 TRPM1-promoter luciferase, 24 h; % of positive control, neutral wells = 0 | activation, % at 12.5 µM | 300,000 compounds, 0.75% hits;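 active = mean activation of at least 80% with every replicate also reaching 80%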;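 also: 0% = neutral control wells and 100% = parthenolide positive control wells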
esBAF inh: inhibitors of esBAF chromatin remodeling in mouse ES cells; AID 602393; 350,000 compounds, 2% hits; reporter increase, % at 12.5 µM; Bmi1-luciferase knock-in reporter, 24 h; 100% = twice the neutral-well signal; in the data active = activation above about 40%;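 also: 0% = median of the plate's neutral control wells and 100% = double that signal; a rise in the Bmi1 reporter signal indicates esBAF inhibition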
AHR activator: activates the human aryl hydrocarbon receptor. 320,000 compounds, 2.5% hits. AID 2796. P35869. activation, % at 5 µM. AHR-responsive luciferase reporter cells, luminescence; in the data active = activation above about 47%;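 also: 0% = vehicle wells and 100% = reference agonist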
Wnt bcat act: Wnt/beta-catenin pathway activation. Wnt/beta-catenin reporter cell assay, activator, plate reader. activation, % at 9.35 µM. 300,000 compounds, 1.2% hits; in the data active = activation above about 30%, passing the limit was not always enough;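 also: 0% = neutral control wells and 100% = positive control wells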
AHR act cf: confirmation of human aryl hydrocarbon receptor activators. shares compounds with AHR activator. human cells, AHR-responsive luciferase reporter, luminescence. activation, % at 9 µM. 2,300 compounds, 87% hits. AID 2845; in the data active = activation above about 49%;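 also: HepG2 hepatoma cells carrying a DRE-driven firefly luciferase reporter; 0% = vehicle wells and 100% = reference agonist wells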
PXR counter: PXR activation, counter-screen for AHR activators. shares compounds with AHR activator. cell-based PXR reporter, luciferase luminescence. activation, % at 11.6 µM. 2,300 compounds, 88% hits; in the data active = activation above about 11%;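 also: human hepatoma DPX-2 cells expressing full-length human PXR; 0% = DMSO and 100% = reference agonist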
* = called active by the depositor. Only some compounds are listed: those with a hit (about 4.2% of all), similar ones and a draw of the others.

C[C@@H]1CN([C@@H](C)CO)C(=O)CCCn2cc(nn2)CO[C@@H]1CN(C)Cc1ccc2c(c1)OCCN2C was read as esBAF inh -1.7.
`Fc1ccc(-n2nnc(-c3cccnc3Cl)n2)cc1` gave GAA850 FXN act 1.1, MITF TRPM1 HTS 65.2, esBAF inh -1.6, AHR activator 79.4*, Wnt bcat act 17.1, AHR act cf 69.2* and PXR counter 18.6*.
For COc1cccc(C(=O)Nc2ccc3c(c2)OC[C@@H](C)N(C(=O)C2CCCC2)C[C@@H](C)[C@H](OC)CN(C)C3=O)c1 the results were esBAF inh -3.0.
`CCc1cc(C(=O)N/N=C/c2c(C)[nH]c3ccccc23)cs1` gave GAA850 FXN act -0.8, MITF TRPM1 HTS -6.7, AHR activator 98.7*, AHR act cf 82.6* and PXR counter 28.1*.
For CC(=O)Nc1cccc(-c2csc(Nc3ccc(C)cn3)n2)c1 the results were GAA850 FXN act 4.3, MITF TRPM1 HTS 119.0*, AHR activator 145.2*, AHR act cf 24.3 and PXR counter 33.8*.
Cc1[nH]c2ccccc2c1C(=O)CSc1ccccc1 was read as GAA850 FXN act 3.9, MITF TRPM1 HTS 14.0, AHR activator 100.8*, AHR act cf 93.1* and PXR counter 72.4*.
Screening N/C(=N\OC(=O)c1ccc2ccccc2c1)c1ccc(Br)cc1 returned GAA850 FXN act 0.2, MITF TRPM1 HTS 24.1, AHR activator 21.2 and Wnt bcat act 7.3.
`C=CCNc1nc2ccccc2c(=O)[nH]1` gave GAA850 FXN act 4.2, MITF TRPM1 HTS 0.7, esBAF inh 2.9, AHR activator 94.2*, Wnt bcat act -0.6, AHR act cf 8.4 and PXR counter 8.7.
`C/C(=N/NC(=O)CNc1ccc(C)cc1)c1ccc(Br)s1` gave GAA850 FXN act 1.7, MITF TRPM1 HTS -3.7, esBAF inh 7.9, AHR activator 82.9*, Wnt bcat act -0.2, AHR act cf 60.8* and PXR counter 15.2*.
Screening Cc1nn2cc(-c3ccc(-c4ccccc4)cc3)nc2s1 returned GAA850 FXN act 1.4, MITF TRPM1 HTS 32.1, esBAF inh -42.4, AHR activator -1.4 and Wnt bcat act inconclusive.
CO[C@@H]1CN(C)C(=O)c2ccc(NC(C)=O)cc2OC[C@@H](C)N(C(=O)c2cccnc2)C[C@H]1C was read as esBAF inh 9.0.
Cc1nc(NCCc2ccc(F)cc2)c(C#N)c(C)c1[N+](=O)[O-] was read as GAA850 FXN act 2.8, MITF TRPM1 HTS -17.4, AHR activator 108.2*, AHR act cf 112.8* and PXR counter 23.8*.
`O=C(Cc1ccccc1)NC(=S)Nc1cc(C(F)(F)F)ccc1Cl` gave GAA850 FXN act -0.2, MITF TRPM1 HTS -10.4, esBAF inh -5.3 and AHR activator 33.7.
Cc1nn(C)cc1/C=C/C(=O)c1ccccc1 was read as GAA850 FXN act 1.4, MITF TRPM1 HTS 39.5, esBAF inh 17.0 and AHR activator 21.4.
Screening O=C(NC(=S)Nc1cccc(F)c1)c1cccc([N+](=O)[O-])c1 returned GAA850 FXN act 1.6, MITF TRPM1 HTS -2.8, esBAF inh 19.8, AHR activator 95.6*, Wnt bcat act 1.9, AHR act cf 40.2 and PXR counter 29.8*.
Screening COc1ccc(C(=O)Nc2c(O)ccc3ccccc23)cc1 returned GAA850 FXN act 1.1, AHR activator 79.4*, Wnt bcat act -4.1, AHR act cf 66.7* and PXR counter 8.1.
Screening O=C(C[C@@H]1CC[C@@H]2[C@H](COC[C@H](O)CN2C(=O)Nc2ccc(Cl)cc2)O1)NC1Cc2ccccc2C1 returned esBAF inh 8.6.
Cc1[nH]c2ccccc2c1/C=N\NC(=O)c1ccco1 was read as GAA850 FXN act 4.0, MITF TRPM1 HTS 3.1, esBAF inh -4.8 and Wnt bcat act 11.4.
For COc1cc(/C=N/Nc2nc(Nc3ccccc3)nc(-n3nc(C)cc3C)n2)cc(OC)c1OC the results were GAA850 FXN act -5.2, MITF TRPM1 HTS -2.4, esBAF inh -21.1, AHR activator 79.6*, Wnt bcat act -26.5, AHR act cf 67.8* and PXR counter 26.0*.
Screening Cc1cc(C)cc(NC(=O)CSc2nc3ccncc3[nH]2)c1 returned GAA850 FXN act 0.1, esBAF inh -4.6, AHR activator 22.1 and Wnt bcat act -1.2.
Screening C[C@H](CO)N1C[C@H](C)[C@H](CN(C)Cc2ccc(C(=O)O)cc2)Oc2ccc(NC(=O)C3CC3)cc2CC1=O returned esBAF inh -6.8.
`CN(C(=S)NC(=O)c1ccc(Cl)cc1)C1CCCCC1` gave GAA850 FXN act 3.6, MITF TRPM1 HTS 15.2, esBAF inh 25.6, AHR activator 90.7*, Wnt bcat act 7.3, AHR act cf 113.2* and PXR counter 94.4*.
For CCN1CCSc2ccc(C(=O)NCc3ccccc3F)cc21 the results were GAA850 FXN act 1.8, MITF TRPM1 HTS 1.6, esBAF inh -1.7, AHR activator 43.9 and Wnt bcat act -0.5.
Screening COc1ccc(Cl)cc1NC(=O)c1cccc([N+](=O)[O-])c1O returned GAA850 FXN act 1.3, MITF TRPM1 HTS 2.5, esBAF inh -2.1 and Wnt bcat act -0.4.
COc1ccc(C(=O)NC(=S)Nc2cc(C)ccn2)cc1[N+](=O)[O-] was read as GAA850 FXN act 6.4, MITF TRPM1 HTS 46.4, AHR activator 82.2*, Wnt bcat act 14.5, AHR act cf 109.2* and PXR counter 12.5*.
For CC(=O)Nc1ccc(NC(=O)CSc2ncc(C(=O)Nc3ccc(F)cc3)c(=O)n2C)cc1 the results were GAA850 FXN act 4.9, MITF TRPM1 HTS -15.5, AHR activator 98.0*, Wnt bcat act -0.9, AHR act cf 126.6* and PXR counter 20.9*.
`CCc1ccc2oc(-c3cccc(N)c3)nc2c1` gave GAA850 FXN act 1.1, MITF TRPM1 HTS 21.3, AHR activator 83.4*, Wnt bcat act 15.0, AHR act cf 90.4* and PXR counter 12.2*.
`Cc1ccc(S(=O)(=O)N(C)C[C@H]2Oc3ccc(NC(=O)C4CCCCC4)cc3CC(=O)N([C@@H](C)CO)C[C@@H]2C)cc1` gave esBAF inh 5.2.
For Cc1ccc(-c2cnc3c(c2)C(=O)N([C@@H](C)CO)C[C@H](C)[C@H](CN(C)C(=O)Cc2ccccc2)O3)cc1 the results were esBAF inh -4.7.
